# Results reported in PubChem BioAssay AID435006 (Sanford-Burnham Center for Chemical Genomics, 2010).
# Screen size: about 1,300 compounds; about 1,100 (85%) were called active. Cut-off read from the data, not from the text of the source: active = inhibition above about 48%; inactive = the rest. So high a share suggests a set chosen from earlier hits. Only a sample is shown.
# Experiment: yeast-expressed human NALP3 blockade – luminescence, single concentration, confirmation (AID 435006)
# Conditions: yeast expressing human NALP3, luminescence; at 10 µM; stronger effect = higher value
row,SMILES,inhibition
1,O=C1/C(=C\c2ccc3c(c2)OCO3)N2CCC1CC2,59.5% (active)
2,Cc1ccc(-c2nc3ccccc3c(=O)n2-c2ccc(Br)cn2)cc1,73.3% (active)
3,Cc1cc2ccccn2c1C(C[N+](=O)[O-])c1c(F)cccc1Cl (stereo unspecified),72.8% (active)
4,CCCCCCCCCCCCn1ccc(=N)cc1,82.9% (active)
5,C[C@]12CCC3C(CC[C@H]4C[C@@H](O)CC[C@]34C)C1CC[C@@H]2O (stereo partly specified),57.9% (active)
6,C[C@]12CCC3C(CC[C@H]4C[C@@H](O)CC[C@]34C)C1C[C@@H](O)[C@H]2O (stereo partly specified),53% (active)
